Shown are actives, neighbours in structure and some others; about 7.3% of the full set was active somewhere.
FLuc modulator: qHTS profiling assay for firefly luciferase inhibitor/activator using purifed enzyme and Km concentrations of substrates (counterscreen for miR-21 project) | purified FLuc, Km substrates, luminescence inhibition | Potency, µM (series often up to 57.5 µM), most hits filed as inhibitors | 360,000 compounds, 6.9% hits; note: nearly all actives have a fitted effect of over 55% in size
Target sequence (P08659 whole entry, looked up): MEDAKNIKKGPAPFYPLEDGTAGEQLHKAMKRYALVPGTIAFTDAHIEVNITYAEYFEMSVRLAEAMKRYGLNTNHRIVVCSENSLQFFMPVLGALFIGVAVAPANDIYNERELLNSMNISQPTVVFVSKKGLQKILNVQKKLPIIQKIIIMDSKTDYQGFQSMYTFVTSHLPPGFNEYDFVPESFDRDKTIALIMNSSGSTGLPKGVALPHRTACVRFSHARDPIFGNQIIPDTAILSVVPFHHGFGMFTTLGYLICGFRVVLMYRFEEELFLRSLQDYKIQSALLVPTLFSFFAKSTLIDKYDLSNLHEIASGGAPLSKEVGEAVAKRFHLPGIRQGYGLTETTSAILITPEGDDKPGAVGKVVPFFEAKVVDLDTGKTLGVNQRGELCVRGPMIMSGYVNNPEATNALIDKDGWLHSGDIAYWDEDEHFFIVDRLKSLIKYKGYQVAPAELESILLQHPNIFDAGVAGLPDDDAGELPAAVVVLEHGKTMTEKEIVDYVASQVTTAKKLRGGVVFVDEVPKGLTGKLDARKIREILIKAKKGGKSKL
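Purified P. pyralis luciferase (10nM final) with 10uM D-luciferin and 10uM ATP (Km levels) in 50mM Tris acetate pH 7.5, 10mM Mg acetate, 0.01% Tween-20, 0.05% BSA; qHTS 6-point titration, ~60 µM downward; luminescence read.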
ELG1 genotox: qHTS screen for small molecules that induce genotoxicity in human embryonic kidney (HEK293T) cells expressing luciferase-tagged ELG1; HEK293T ELG1-luciferase reporter, luminescence, 16 h; AID 504466, 2011; 330,000 compounds, 1.3% hits; Potency, µM (top dose mostly 46 µM), most hits filed as activators; note: nearly all actives have a fitted effect of over 60% in size
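Quantitative HTS format in 1536-well plates. HEK293T ELG1-luciferase reporter cells receive test compound and are incubated 16 hr at 37 °C, 5% CO2; ONE-Glo added, 30 min room temperature, then luminescence read.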
NPC1 prom act: qHTS Assay for NPC1 Promoter Activators; Huh7 NPC1 promoter luciferase reporter, 24 h; Potency, µM (highest dose often 9.22 µM), actives largely listed as activators; 320,000 compounds, 2.4% hits; note: nearly all actives have a fitted effect of over 60% in size
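Cells: Huh7 expressing luciferase under the NPC1 promoter, 1500/well. Seeded 2 h, compound added, incubated 24 h at 37 °C. Luciferase reagent, 10 min ambient, then luminescence.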
SMN2 splice up: qHTS Assay for Enhancers of SMN2 Splice Variant Expression; HEK293 SMN2-luciferase splicing reporter, luminescence, 30-36 h; Potency, µM (top dose mostly 46.1 µM), hits mostly activators; 210,000 compounds, 2.8% hits; AID 1458, 2008; note: nearly all actives have a fitted effect of over 55% in size
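HEK293 cells carry an SMN2 minigene-luciferase reporter in which exon 7 inclusion puts luciferase in frame. Cells were seeded at 2000 cells/well, attached for 10-12 hours, then exposed to compounds for 30-36 hours at 37C before ONE-Glo luminescence.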
p53 reactivation: qHTS assay for re-activators of p53 using a Luc reporter | 320,000 compounds, 0.063% hits | H1299 p53-A138V BP100-luciferase reporter, luminescence, 24 h | Potency, µM (highest dose often 92.2 µM), most hits filed as activators; note: nearly all actives have a fitted effect of over 45% in size
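p53-null H1299 cells stably carrying temperature-sensitive p53-A138V and a BP100-luciferase reporter were pinned with compounds (4-point, 1:5 series) and held 24 hrs at 37 deg C. Luminescence was read 10 min after detection reagent.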
Rab9 promoter act: qHTS Assay for Rab9 Promoter Activators; Huh7 Rab9 promoter-luciferase reporter, luminescence, 24 h; Potency, µM (top dose mostly 9.22 µM), hits mostly activators; 320,000 compounds, 2.8% hits; AID 485297, 2010; note: nearly all actives have a fitted effect of over 60% in size
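Quantitative HTS format; Huh7 Rab9-luciferase reporter cells (1500/well) receive compound 2 h post-plating, incubate 24 h at 37 °C, then get luciferase reagent for 10 min before luminescence reading.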
Numbers stand for hits; - = inactive; ? = inconclusive; . = no result shown; [ ] = another dose, or the depositor's remark. Calls come from the whole dose curve; as a rule, active = well fitted curve in the direction sought with a large enough effect; inconclusive = small, poorly fitted or top-dose-only effect, or another doubt; inactive = no such curve, though single readings can be large; an effect the other way counts as inactive or inconclusive.

SMILES	FLuc modulator	ELG1 genotox	NPC1 prom act	SMN2 splice up	p53 reactivation	Rab9 promoter act
CC(C)(C)c1ccc(OCc2cnc(Cl)s2)cc1	13.5µM	?	-	-	-	?
OC1CCC(NC(=S)Nc2ccc(SC(F)F)cc2)CC1 (configuration not stated)	21µM	?	?	16µM	?	?
CCOc1ccc2cc(C(=O)c3ccccc3)c(=O)oc2c1	-	?	-	?	?	?
CCOC(=O)c1[nH]c(C)c(CCC(=O)Nc2ccc(C(C)=O)cc2)c1C	-	.	.	.	.	.
COc1cc(C(=O)Nc2ccc(S(=O)(=O)Nc3cnc4ccccc4n3)cc2)cc(OC)c1OC	-	?	-	.	-	-
Cc1nc(SCC(=O)Nc2ccccc2F)[nH]c(=O)c1Cc1ccccc1	-	.	.	-	.	.
Cc1ccc(Nc2ncc3c(n2)CC(C)(C)CC3=O)cc1	12µM	?	2.24µM	11.2µM	-	1.58µM
Cc1nc(-c2ccc(F)cc2)sc1CCNC(=O)c1ccco1	-	.	.	.	.	.
CCSc1nnc(NC(=O)COc2ccc3ccccc3c2)s1	-	-	-	-	-	-
COc1cccc(CN(C(=O)c2cccc(C)c2)C2CCS(=O)(=O)C2)c1 (configuration not stated)	-	.	.	-	.	.
C=CCNC(=S)Nc1sc2c(c1C(N)=O)CCCC2	15.1µM	-	-	.	-	-
Cc1nnc(C)n1/N=C/c1cc2ccccc2nc1Cl	-	-	-	-	-	-
CCCCCSc1nc2sc3c(c2c(=O)n1-c1ccccc1)CCN(C(C)=O)C3	-	.	.	-	.	.
c1ccc(-c2noc(C34CC5CC(CC(C5)C3)C4)n2)nc1	10.7µM	14.6µM	?	12.6µM	?	?
Cc1cccc(NC(=O)c2cccc(NC(=O)c3ccccc3)c2)n1	21µM	-	-	.	.	-
O=C(O)CCC(=O)Nc1cccc(C(=O)Nc2ccc(Br)cc2)c1	24µM	-	-	-	-	-
CCCc1cc(NCCN(C)C)n2c(nc3ccccc32)c1C#N	-	-	-	.	.	-
Cc1onc(-c2ccccc2)c1C(=O)NC(=S)NNC(=O)c1ccncc1	-	-	-	-	-	-
O=C(Cc1ccccc1)Nc1ccc(SC(F)F)cc1	16.9µM	-	3.98µM	11.2µM	?	3.16µM
COc1cccc(CNC(=O)C2=C(C)C(=O)OC23CCN(C(C)=O)CC3)c1OC	-	.	.	.	.	.
COc1cc2ccccc2cc1C(=O)Nc1ccc2oc(-c3ccccc3)nc2c1	-	.	.	-	.	.
Cc1ccc2c(CN3CCN(C(=O)c4ccc(Br)cc4)CC3)cc(=O)oc2c1	-	.	.	-	.	.
Cc1nc2nc(SCc3c(F)cccc3Cl)nn2c(C)c1Cc1ccccc1	5.4µM	.	.	.	.	.
Cc1ccc(N2C(=O)N(CC(=O)Nc3cc(F)ccc3C)C(=O)C2C)cc1 (configuration not stated)	-	-	-	.	-	-
COc1ccc(C(=O)Nc2cc(OC)ccc2OC)cc1	23.9µM	-	-	-	?	-
SMILES	FLuc modulator	ELG1 genotox	NPC1 prom act	SMN2 splice up	p53 reactivation	Rab9 promoter act
O=C(O)CCCNc1cc(N2CCC3(CC2)OCCO3)c2noc3c2c1C(=O)c1ccccc1-3	11µM	?	4µM	-	-	2.2µM
CC(=O)C1=C(O)C(=O)N(c2ccc(Br)cn2)C1c1ccc(F)cc1 (configuration not stated)	-	?	2.24µM	-	-	3.98µM
CC(=O)c1ccc(NC(=O)C2CC(=O)N(Cc3ccccc3)C2)cc1 (configuration not stated)	9.5µM	18µM	?	?	-	?
CCOC(=O)c1c(S(=O)(=O)N2CCC(C(=O)Nc3ccccc3OC)CC2)c(C)n(CC)c1C	-	.	.	.	.	.
N=C1CCC[C@@H]1C(=S)SCCC(N)=O	.	.	.	-[9.22 µM]	.	.
CCOC(=O)c1c(C)[nH]c(N=Nc2cccc(OC)c2)c1C	1.69µM	?	1.78µM	14.1µM	?	1.12µM
CN(C(=O)CC(=O)Nc1ccc2nc3n(c(=O)c2c1)CCCCC3)c1ccccc1F	-	.	.	-	.	.
O=C(/C=C/c1ccc(Cl)c(Cl)c1)NC1=NCCS1	?	-	2.8µM	-	-	2.2µM
COc1ccc(CCN2C(=O)CN(C3CCC(C)CC3)C(=O)C2c2ccc(OC(C)C)c(OC)c2)cc1OC (configuration not stated)	-	.	.	.	.	.
O=C(Nc1nnc(-c2ccccc2Cl)o1)c1cccnc1	19µM	?	?	?	-	?
COc1ccc(C(=O)Nc2cccc(C(=O)N/N=C/c3ccc(OC)cc3OC)c2)cc1	1.9µM	-	?	.	-	3.98µM
Cc1nc2ccc(NC(=O)c3ccccc3)cc2s1	19µM	?	2.8µM	22µM	-	2.8µM
Cc1ccc(C(=O)Nc2cccc(NC(=O)c3ccc(C)o3)n2)o1	15µM	-	-	.	-	-
CC(=O)N1CCC2(CCN(Cc3nccs3)CC2)CC1	.	.	.	-	.	.
O=C(Nc1ccccc1)Nc1ccc(F)c([N+](=O)[O-])c1	17µM	-	-	-	-	-
O=C(NOCc1ccccc1)c1ccc(Cl)cc1	1.2µM	?	0.708µM	.	-	0.501µM
COCCn1c(=O)[nH]c2cc(C(=O)Nc3nnc(C)s3)ccc21	13µM	?	-	.	-	?
COc1ccc(/C=N/NC(=O)c2cccnc2)cc1O	-	-	-	.	.	-
Cn1c(-c2ccc(CN3CCCCC3)o2)nc2ccccc21	15µM	?	?	13µM	-	?
Cc1ccc(Nc2nc(-c3ccncc3)cs2)cc1	0.95µM	?	2.2µM	.	?	1.3µM
O=c1c(-c2cc(-c3ccccc3)nc3c2COc2ccc(Cl)cc2-3)coc2ccccc12	-	.	.	-	.	.
CN(CC(=O)Nc1cccc(F)c1)C(=O)c1cc(-c2ccco2)nc2ccccc12	?	-	-	.	-	-
COc1cc(/C=N/NC(=O)c2cccc(NC(=O)c3ccccc3Cl)c2)ccc1O	15.1µM	-	-	-	-	-
COc1ccc(C2=C(C)C(=O)N(Cc3ccc(C(=O)Nc4cc(C)ccc4C)cc3)S2(=O)=O)cc1	-	.	.	.	.	.
O=C(c1cc(-c2cccc(O)c2)on1)N1CCOCC1	6.7µM	2.9µM	?	?	-	?
SMILES	FLuc modulator	ELG1 genotox	NPC1 prom act	SMN2 splice up	p53 reactivation	Rab9 promoter act
O=C(Nc1ccccc1)C1CCCCC1	-	-	-	.	-	-
O=C(CSc1ncc(S(=O)(=O)c2ccc(Br)cc2)c(=O)[nH]1)NCc1ccccc1Cl	9.53µM	.	.	-	.	.
O=c1[nH]c2ccccc2nc1/C=C(\O)c1cccs1	?	?	4µM	.	-	3.2µM
Cc1nc2cc(NCc3nc4ccccc4n3Cc3ccccc3)ccc2n1C	0.6µM	?	1.1µM	-	?	0.71µM
O=C(O)[C@H](Cc1cc(I)c(O)c(I)c1)C1CCCCC1	.	.	.	-[9.22 µM]	.	.
Cc1ccc(-c2nc(-c3ccccc3)no2)cc1	0.213µM	0.651µM	1µM	-	?	1.26µM
C/C(=N\Nc1cccc2cccnc12)c1ccc(C)cc1	2.7µM	?	?	16µM	-	?
Cc1cccc(-n2c3nc(=O)[nH]c(=O)c-3cc3ccc(Cl)cc32)c1C	-	.	.	-	.	.
O=[N+]([O-])c1ccccc1-c1cc(-c2ccccc2O)n[nH]1	8.5µM	?	-	3.5µM	?	?

Source: PubChem
